Reference: PubChem BioAssay (NCI)
This is part of a sample that, as a whole, favours compounds with a hit. Of some 83,000 tested, about 20% had one in any assay.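 Single-concentration screen, 48 h exposure, 96-well plates. Endpoint: percent growth. Below 10 = active.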 Activity calls are given as the source filed them.

Experiments:
Experiment in all cases: NCI-60 one-dose screen, 48 h (100 = growth as untreated, 0 = no growth, -100 = all killed)
Conditions in all cases: 10 µM unless noted
NCI-H23 lung = test system: NCI-H23 lung
NCI-H226 lung = test system: NCI-H226 lung
NCI-H322M lung = test system: NCI-H322M lung
HOP-62 NSCLC = test system: HOP-62 NSCLC
NCI-H460 lung = test system: NCI-H460 lung
HOP-92 NSCLC = test system: HOP-92 NSCLC
NCI-H522 lung = test system: NCI-H522 lung
A549/ATCC NSCLC = test system: A549/ATCC NSCLC
786-0 renal = test system: 786-0 renal
COLO 205 colon = test system: COLO 205 colon
DU-145 prostate = test system: DU-145 prostate
K-562 leukemia = test system: K-562 leukemia
MALME-3M melanoma = test system: MALME-3M melanoma
MDA-MB-231 breast = test system: MDA-MB-231 breast
SF-268 CNS = test system: SF-268 CNS
SF-295 CNS = test system: SF-295 CNS
SF-539 CNS = test system: SF-539 CNS
UACC-257 melanoma = test system: UACC-257 melanoma
M14 melanoma = test system: M14 melanoma

Measured: growth

COc1ccc(/C=C2\CS(=O)(=O)C/C(=C\c3ccc(OC)cc3)C2=O)cc1
inactive: NCI-H322M lung 30.9%
active: NCI-H23 lung -49.3% | NCI-H226 lung -43.9% | HOP-62 NSCLC -67.7% | NCI-H460 lung -52.6% | HOP-92 NSCLC -41.3% | NCI-H522 lung -73.6% | A549/ATCC NSCLC -56.5% | 786-0 renal -100% | COLO 205 colon -70.6% | DU-145 prostate -44.2% | K-562 leukemia -15.4% | MALME-3M melanoma -23% | MDA-MB-231 breast 8.06% | SF-268 CNS -24.7% | SF-295 CNS -14.4% | SF-539 CNS -54.6% | UACC-257 melanoma -80.5% | M14 melanoma -78.1%

CC(C)(C)NC(C1=CC(C)(C)c2ccccc2C1=O)c1ccccc1 (stereo unspecified)
active: NCI-H23 lung 9.47% | NCI-H226 lung -68.6% | NCI-H322M lung -1.08% | HOP-62 NSCLC -13.8% | NCI-H460 lung -49.2% | HOP-92 NSCLC -50.8% | NCI-H522 lung -81.5% | A549/ATCC NSCLC -9.21% | 786-0 renal -94% | COLO 205 colon -91.5% | DU-145 prostate -26.2% | K-562 leukemia -34.8% | MALME-3M melanoma -43% | MDA-MB-231 breast -1.43% | SF-268 CNS -11.3% | SF-539 CNS -40.7% | UACC-257 melanoma -59.3% | M14 melanoma -41.5%
inactive: SF-295 CNS 37.8%

CCC(C)Nc1ccc(N)cc1 (stereo unspecified)
active: NCI-H23 lung 5.04% | NCI-H460 lung 9.41% | HOP-92 NSCLC -24.5% | NCI-H522 lung -25.2% | 786-0 renal -35.8% | COLO 205 colon -57.2% | K-562 leukemia 3.79% | MALME-3M melanoma -15.6% | MDA-MB-231 breast 4.8% | UACC-257 melanoma -43.1%
inactive: NCI-H226 lung 42.5% | NCI-H322M lung 53.3% | HOP-62 NSCLC 11.6% | A549/ATCC NSCLC 11.8% | DU-145 prostate 32.1% | SF-268 CNS 47% | SF-295 CNS 11.4% | SF-539 CNS 47.5% | M14 melanoma 31.9%

Clc1ccc(CN2COc3c(ccc4cccnc34)C2)cc1Cl
active: NCI-H226 lung -11.5% | HOP-62 NSCLC -2.68% | NCI-H460 lung -26.2% | HOP-92 NSCLC -9.87% | NCI-H522 lung -56.7% | A549/ATCC NSCLC -4.93% | 786-0 renal -63.3% | DU-145 prostate 6.34% | K-562 leukemia -34.2% | MALME-3M melanoma -11.3% | SF-268 CNS -3.19% | SF-295 CNS -18.6% | SF-539 CNS -36.7% | UACC-257 melanoma -35.1% | M14 melanoma -3.94%
inactive: NCI-H23 lung 13.5% | NCI-H322M lung 12.3% | COLO 205 colon 12% | MDA-MB-231 breast 19.7%

O=C(NOC1OC(CO)C(O)C(O)C1O)Nc1ccccc1 (stereo unspecified)
inactive: NCI-H23 lung 104% | NCI-H226 lung 90.5% | NCI-H322M lung 101% | HOP-62 NSCLC 93.2% | NCI-H460 lung 103% | HOP-92 NSCLC 91.1% | NCI-H522 lung 84.9% | A549/ATCC NSCLC 106% | 786-0 renal 107% | COLO 205 colon 95.8% | DU-145 prostate 108% | K-562 leukemia 69% | MALME-3M melanoma 94.8% | MDA-MB-231 breast 99.2% | SF-268 CNS 85.7% | SF-295 CNS 98.5% | SF-539 CNS 103% | UACC-257 melanoma 107% | M14 melanoma 108%

Cc1cc(NCCN(C(C)C)C(C)C)nc(/N=C(\N)Nc2ccc(Cl)c(C(F)(F)F)c2)n1
active: NCI-H23 lung -67.1% | NCI-H226 lung -32.1% | NCI-H322M lung -51.9% | HOP-62 NSCLC -95.4% | NCI-H460 lung -84.7% | HOP-92 NSCLC -93.5% | NCI-H522 lung -81.1% | A549/ATCC NSCLC -89.5% | 786-0 renal -99.7% | COLO 205 colon -71.3% | DU-145 prostate -29.5% | K-562 leukemia -100% | MALME-3M melanoma -74.5% | MDA-MB-231 breast -65.1% | SF-268 CNS -85% | SF-295 CNS -77.8% | SF-539 CNS -97.8% | UACC-257 melanoma -95.3% | M14 melanoma -89.8%

CC(NCCC(c1ccccc1)c1ccccc1)c1ccccc1 (stereo unspecified)
active: COLO 205 colon -54.9% | K-562 leukemia -44%
inactive: NCI-H23 lung 82% | NCI-H226 lung 87.6% | NCI-H322M lung 69.8% | HOP-62 NSCLC 97.8% | NCI-H460 lung 11.6% | HOP-92 NSCLC 43.3% | NCI-H522 lung 74.8% | A549/ATCC NSCLC 80.7% | 786-0 renal 73.4% | DU-145 prostate 89.1% | MALME-3M melanoma 74.1% | MDA-MB-231 breast 83.8% | SF-268 CNS 89.2% | SF-295 CNS 62.2% | SF-539 CNS 94.7% | UACC-257 melanoma 64.4% | M14 melanoma 71.8%

O=C(Nc1ccccc1F)Nc1ccccc1Cl
inactive: NCI-H23 lung 77.5% | NCI-H226 lung 82.9% | NCI-H322M lung 103% | HOP-62 NSCLC 91.7% | NCI-H460 lung 92.4% | HOP-92 NSCLC 97.3% | NCI-H522 lung 54.9% | A549/ATCC NSCLC 88.5% | 786-0 renal 107% | COLO 205 colon 137% | DU-145 prostate 103% | K-562 leukemia 55.8% | MALME-3M melanoma 74% | MDA-MB-231 breast 85.8% | SF-268 CNS 91% | SF-295 CNS 81.4% | SF-539 CNS 91% | UACC-257 melanoma 96.1% | M14 melanoma 100%

CCOc1ccc(Cc2nccc3cc(OCC)c(OCC)cc23)cc1OCC
inactive: NCI-H23 lung 34% | NCI-H226 lung 73.3% | NCI-H322M lung 66.8% | HOP-62 NSCLC 67.7% | NCI-H460 lung 48% | HOP-92 NSCLC 52% | NCI-H522 lung 56.4% | A549/ATCC NSCLC 64.6% | 786-0 renal 64.8% | COLO 205 colon 76.2% | DU-145 prostate 77.2% | K-562 leukemia 14.3% | MALME-3M melanoma 80.2% | MDA-MB-231 breast 53.2% | SF-268 CNS 78% | SF-295 CNS 28% | SF-539 CNS 65.9% | UACC-257 melanoma 69% | M14 melanoma 70.8%
